Values without a mark were called inactive. Results filed as inconclusive are left out. A call without a number means that no potency is given here. The source made the active and inactive calls. Calls follow the shape of the dose curve; as a rule, active = well fitted curve in the direction sought with a large enough effect; inconclusive = small, poorly fitted or top-dose-only effect, or another doubt; inactive = no such curve, though single readings can be large; an effect the other way counts as inactive or inconclusive.
Assays:
[1] = target: Glutathione peroxidase 1 (Homo sapiens) (UniProt P07203); experiment: Primary qHTS Assay for Inhibitors of Recombinant Selenoprotein Glutathione Peroxidase 1 (GPX1) (AID 1845191); also: nearly all actives have a fitted effect of over 65% in size; also: potency is read from the fitted curve at half-maximal effect
Method in brief: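 NADPH consumption tracked by fluorescence at 340/450 nm between t=0 and t=15 min, room temperature. Final mix: 10 nM GPX1, 100 nM glutathione reductase, 1 mM GSH, 0.5 mM NADPH, 0.5 mM cumene hydroperoxide, 0.01% BSA; 30 min compound–enzyme preincubation.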

[2] = target: Phospholipid hydroperoxide glutathione peroxidase GPX4 (Homo sapiens) (UniProt P36969); experiment: Primary qHTS Assay for Inhibitors of Recombinant Selenoprotein Glutathione Peroxidase 4 (GPX4) (AID 1845192); also: nearly all actives have a fitted effect of over 65% in size; also: potency is read from the fitted curve at half-maximal effect
Method in brief: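 NADPH consumption followed by fluorescence at 340/450 nm, t=0 and after 15 min at room temperature. Reaction started with cumene hydroperoxide (0.5 mM final) after 30 min compound–GPX4 preincubation; final 200 nM GPX4, 100 nM GR, 1 mM GSH, 0.5 mM NADPH.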

[3] = HepG2 viability counterscreen (readout 2: ATP content) against the NCATS DSHEA and TCM libraries (AID 1794840);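 also: HepG2 cells exposed to substances for about 24 h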
Method in brief: (§1)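 Readout 1: cellular protease activity, GF-AFC substrate (25 uM final, 30 min, fluorescence 380/510 nm). Readout 2: ATP content by CellTiter-Glo luminescence after 30 min at RT. Both follow ~24 h exposure of HepG2 cells (1,000/well) to substances.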

[4] = HepG2 viability counterscreen (readout 1: protease activity) against the NCATS DSHEA and TCM libraries (AID 1794841);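 also: cells exposed to compounds for about 24 h before the protease read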
Method in brief: as §1

[5] = target: Luciferin 4-monooxygenase (Photinus pyralis) (UniProt P08659); experiment: Primary firefly luciferase (FLuc) qHTS assay for identification of artifact compounds. (AID 1845220); also: nearly all actives have a fitted effect of over 60% in size
Method in brief: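 Compounds sat 15 min at room temperature with 10 uM luciferin and 10 uM ATP (pH 7.6 Tris acetate). Firefly luciferase (10 nM final) was then added, and luminescence was read 5 min later. Data normalized to no-enzyme and DMSO controls were Hill-fitted.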

[6] = tested on: Nanoluciferase (engineered Oplophorus gracilirostris luciferase); experiment: Primary Nanoluciferase (NLuc) qHTS assay for identification of artifact compounds. (AID 1845222); also: series mostly up to about 54 µM
Method in brief: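 Luminescence from secreted NLuc (filtered, 1:55-diluted S16 cell medium) read 5 min after Nano-Glo substrate; compounds preincubated 15 min, RT. Hill fits of inhibition normalized to DMSO and no-enzyme.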

[7] = target: Metallo-beta-lactamase type 2 (Klebsiella pneumoniae) (UniProt C7C422); experiment: qHTS to identify inhibitors of the New Delhi Metallo-beta-lactamase (NDM): assay validation screen against the NCATS LOPAC Collection (AID 1794843);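 also: nitrocefin turnover by NDM-1 measured as 485 nm absorbance at plateau; series mostly up to about 38 µM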
Method in brief: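 Enzyme 2 nM final, 50 mM HEPES pH 7.0, 1 uM ZnSO4, 0.01% Tween20; cpds in DMSO, preincub w/ enzyme; + nitrocefin (50 uM stock); A485 at plateau; no-enzyme column as blank.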

[8] = target: Nuclear receptor subfamily 1 group I member 3 (Homo sapiens) (UniProt Q14994); experiment: Primary qHTS for agonist of constitutive androstane receptor (CAR) against the NCATS DSHEA and TCM libraries (AID 1794839);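 also: HepG2 cells expressing human CAR with a CYP2B6 reporter plus PK11195 antagonist; luciferase reporter luminescence read with ONE-Glo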
Method in brief: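 Agonist mode in presence of hCAR antagonist PK11195 (0.75 µM final): test substances, 24 h, 37 °C, on HepG2-CYP2B6-hCAR cells. Same-well readouts: fluorescence viability, then ONE-Glo luminescence; CITCO as reference agonist.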

[9] = Primary fluorescence-based thiol-reactive (MSTI) qHTS assay for identification of artifact compounds. (AID 1845221);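 also: series mostly up to about 54 µM; thiol-reactive compounds lower the probe fluorescence signal; nearly all actives have a fitted effect of over 65% in size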
Method in brief: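 In PBS pH 7.4 with 2% DMSO, each compound met 4 uM MSTI for one hour at ambient temperature, shielded from light, before fluorescence detection.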

[10] = Primary redox qHTS assay for identification of artifact compounds. (AID 1845223)
Method in brief: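 Redox-cycling detection via DTT (250 uM final) oxidation coupled to Amplex Red (25 uM)/HRP (250 mU/mL) in HBSS. 15 min preincubation plus 30 min after DTT, room temperature. Ex/Em 525/598 nm; 4-parameter Hill fit against DMSO and 10 uM DA3003.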

Glutathione peroxidase 1 (Homo sapiens), sequence (P07203 whole entry, looked up): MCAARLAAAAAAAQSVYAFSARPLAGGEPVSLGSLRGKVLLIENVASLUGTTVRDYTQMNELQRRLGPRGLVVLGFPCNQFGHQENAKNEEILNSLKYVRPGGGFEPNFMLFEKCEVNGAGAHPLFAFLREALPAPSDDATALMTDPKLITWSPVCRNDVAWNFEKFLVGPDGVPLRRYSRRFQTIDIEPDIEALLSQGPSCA
Phospholipid hydroperoxide glutathione peroxidase GPX4 (Homo sapiens), sequence (P36969 whole entry, looked up): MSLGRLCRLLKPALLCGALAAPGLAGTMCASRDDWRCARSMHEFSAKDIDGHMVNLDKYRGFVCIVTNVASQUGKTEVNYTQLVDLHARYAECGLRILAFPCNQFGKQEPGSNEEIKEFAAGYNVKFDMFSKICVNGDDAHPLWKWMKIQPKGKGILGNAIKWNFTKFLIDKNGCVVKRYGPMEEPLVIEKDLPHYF
Metallo-beta-lactamase type 2 (Klebsiella pneumoniae), sequence (C7C422 whole entry, looked up): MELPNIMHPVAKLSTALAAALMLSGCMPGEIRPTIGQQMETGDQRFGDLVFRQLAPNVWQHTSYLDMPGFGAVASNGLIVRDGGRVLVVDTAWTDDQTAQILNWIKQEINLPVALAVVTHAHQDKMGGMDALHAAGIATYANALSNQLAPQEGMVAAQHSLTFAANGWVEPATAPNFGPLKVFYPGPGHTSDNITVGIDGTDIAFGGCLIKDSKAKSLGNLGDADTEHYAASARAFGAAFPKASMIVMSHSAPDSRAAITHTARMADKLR
Nuclear receptor subfamily 1 group I member 3 (Homo sapiens), sequence (Q14994 whole entry, looked up): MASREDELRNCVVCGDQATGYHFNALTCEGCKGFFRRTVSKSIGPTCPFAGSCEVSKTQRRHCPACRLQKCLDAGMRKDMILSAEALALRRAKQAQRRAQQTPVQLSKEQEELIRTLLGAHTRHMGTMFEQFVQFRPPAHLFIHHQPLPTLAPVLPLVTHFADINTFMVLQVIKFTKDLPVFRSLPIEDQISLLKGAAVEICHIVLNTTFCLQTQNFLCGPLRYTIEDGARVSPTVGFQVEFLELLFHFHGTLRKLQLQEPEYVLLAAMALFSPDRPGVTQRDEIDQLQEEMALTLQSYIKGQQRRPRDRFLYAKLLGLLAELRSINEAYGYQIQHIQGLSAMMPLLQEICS

Which results are given for `COc1ccc(CNCC(O)COc2ccc3[nH]c(=O)ccc3c2)cc1OC` (configuration not stated)?
Potency [1]: inactive; Potency [2]: inactive

For `Cc1cc(Nc2ccccc2C(=O)O)ccc1Cl`, which Potency [1] is on record?
Its Potency is “inactive”.

For `CC(=O)C1=C(O)C=C2Oc3c(C(C)=O)c(O)c(C)c(O)c3[C@]2(C)C1=O`, which outcome [3] is on record?
Its outcome is “inactive”.

And the outcome [4]?
Its outcome is “inactive”.

What about the Potency [1] of the same compound?
Its Potency is “inactive”.

And the Potency [2]?
The Potency was “inactive”.

What about the Potency [5] of the same compound?
Its Potency is “inactive”.

What about the Potency [6] of the same compound?
Its Potency is “inactive”.

What does the source list for `COC(=O)Nc1cc(Nc2cc(NC3CC3)c3ncc(C#N)n3n2)c(Cl)c(N2CCN(C)CC2)c1`?
Potency [1]: inactive; Potency [2]: inactive

For `CN(C)Cc1ccccc1`, which Potency [1] is on record?
The Potency was “inactive”.

And the Potency [2]?
The Potency was “inactive”.

For `CCCC(=O)O[C@]1(C(=O)COC(=O)CC)[C@@H](C)C[C@H]2[C@@H]3CCC4=CC(=O)C=C[C@]4(C)[C@@]3(F)[C@@H](O)C[C@@]21C`, which Potency [1] is on record?
Its Potency is “inactive”.

Which results are given for `CN(C(=O)CO)c1c(I)c(C(=O)NCC(O)CO)c(I)c(C(=O)NCC(O)CO)c1I` (configuration not stated)?
Potency [1]: inactive; Potency [2]: inactive

What does the source list for `NCCCC(=O)O`?
outcome [7]: inactive; Potency [1]: inactive; Potency [2]: inactive

With `CCC(C)(C)OC(=O)N[C@@H](Cc1c[nH]c2ccccc12)C(=O)N[C@@H](CCSC)C(=O)N[C@@H](CC(=O)O)C(=O)N[C@@H](Cc1ccccc1)C(N)=O` as the compound, how does the Potency [1] read?
Its Potency is “inactive”.

With `NCCCC[C@H](NC(=O)[C@@H]1CCCN1C(=O)[C@@H]1CSSC[C@H](N)C(=O)N[C@@H](Cc2ccccc2)C(=O)N[C@@H](Cc2ccccc2)C(=O)N[C@@H](CCC(N)=O)C(=O)N[C@@H](CC(N)=O)C(=O)N1)C(=O)NCC(N)=O` as the compound, how does the Potency [1] read?
The Potency was “inactive”.

Which Potency [1] does the source give for `CS(=O)(=O)OCCCNCCCOS(C)(=O)=O` here?
Its Potency is “inactive”.

What about the Potency [2] of the same compound?
Its Potency is “inactive”.

Which Potency [1] does the source give for `Cc1ccc(/C(=C\CN2CCCC2)c2cccc(/C=C/C(=O)O)n2)cc1` here?
The Potency was “inactive”.

With `FC(F)(F)c1ccc(CNc2ccc(Cc3c[nH]c4ncc(Cl)cc34)cn2)cn1` as the compound, how does the Potency [1] read?
Its Potency is “inactive”.

And the Potency [2]?
Its Potency is “inactive”.

Which results are given for `CN[C@H]1CC[C@@H](c2ccc(Cl)c(Cl)c2)c2ccccc21`?
outcome [7]: inactive; Potency [1]: inactive; Potency [2]: inactive

Which results are given for `OCC(O)COc1ccc(Cl)cc1` (configuration not stated)?
Potency [1]: inactive; Potency [2]: inactive

With `Cc1cc(-n2c(=O)[nH]c(=O)n(C)c2=O)ccc1Oc1ccc(S(=O)(=O)C(F)(F)F)cc1` as the compound, how does the Potency [1] read?
The Potency was “inactive”.

With `Nc1c(CC(=O)O)cccc1C(=O)c1ccccc1` as the compound, how does the Potency [1] read?
Its Potency is “inactive”.

What about the Potency [2] of the same compound?
Its Potency is “inactive”.

With `N#Cc1ccnc(Nc2cc(C3CCN(C4COC4)CC3)cc(N3CCC(F)(F)C3)n2)c1` as the compound, how does the Potency [1] read?
The Potency was “inactive”.

Which outcome [8] does the source give for `O=C(O)CC(O)(CC(=O)O)C(=O)O` here?
The outcome was “inactive”.

What about the outcome [3] of the same compound?
The outcome was “inactive”.

What about the outcome [4] of the same compound?
Its outcome is “inactive”.

What about the Potency [1] of the same compound?
Its Potency is “inactive”.

For `CSCC[C@H](NC(=O)[C@H](Cc1ccc(OS(=O)(=O)O)cc1)NC(=O)[C@@H](N)CC(=O)O)C(=O)NCC(=O)N[C@@H](Cc1c[nH]c2ccccc12)C(=O)N[C@@H](CCSC)C(=O)N[C@@H](CC(=O)O)C(=O)N[C@@H](Cc1ccccc1)C(N)=O`, which Potency [1] is on record?
Its Potency is “inactive”.

Which Potency [1] does the source give for `O=[N+]([O-])c1ccc(Oc2ccc(N=C=S)cc2)cc1` here?
The Potency was “inactive”.

With `CC1(C)S[C@@H]2[C@H](NC(=O)[C@H](N)c3ccccc3)C(=O)N2[C@H]1C(=O)OCOC(=O)[C@@H]1N2C(=O)C[C@H]2S(=O)(=O)C1(C)C` as the compound, how does the Potency [1] read?
Its Potency is “inactive”.

For `C=CCNC1=C2C[C@@H](C)C[C@H](OC)[C@H](O)[C@@H](C)/C=C(\C)[C@H](OC(N)=O)[C@@H](OC)/C=C\C=C(/C)C(=O)NC(=CC1=O)C2=O`, which Potency [1] is on record?
Its Potency is “inactive”.

For `CCCCOC(=O)C(=O)Nc1cccc(-c2nn[nH]n2)c1`, which Potency [1] is on record?
Its Potency is “inactive”.

And the Potency [2]?
Its Potency is “inactive”.

Which Potency [1] does the source give for `CN1C(=O)c2sccc2N(C)c2nc(Nc3ccc(S(N)(=O)=O)cc3)ncc21` here?
Its Potency is “inactive”.

For `CC(C)(C)NC(=O)[C@H]1CC[C@H]2[C@@H]3CC=C4C=C(C(=O)O)CC[C@]4(C)[C@H]3CC[C@]12C`, which Potency [1] is on record?
The Potency was “inactive”.

And the Potency [2]?
The Potency was “inactive”.

Which results are given for `CC(C)(S)C(=O)N[C@@H](CS)C(=O)O`?
Potency [1]: inactive; Potency [2]: inactive

Which results are given for `CCCCCCCCCC(=O)O`?
outcome [3]: inactive; outcome [4]: inactive; Potency [1]: inactive; Potency [2]: inactive

For `Cn1nnnc1SCC1=C(C(=O)O)N2C(=O)[C@@H](NC(=O)[C@H](OC=O)c3ccccc3)[C@H]2SC1`, which Potency [1] is on record?
Its Potency is 9.04 µM (active).

For `COc1cc2[nH]c(C)c(CCN3CCN(c4ccccc4)CC3)c2cc1OC`, which Potency [1] is on record?
The Potency was “inactive”.

Which Potency [1] does the source give for `CN1CCN(CCCN2c3ccccc3Sc3ccccc32)CC1` here?
The Potency was “inactive”.

And the Potency [2]?
Its Potency is “inactive”.

What does the source list for `CC(C(=O)O)c1ccc(C2CCCCC2)c2ccccc12` (configuration not stated)?
Potency [1]: inactive; Potency [2]: 15.8 µM (active)

For `CC1=C(C(=O)OCCN(Cc2ccccc2)c2ccccc2)C(c2cccc([N+](=O)[O-])c2)C(P2(=O)OCC(C)(C)CO2)=C(C)N1` (configuration not stated), which Potency [1] is on record?
The Potency was “inactive”.

Which Potency [1] does the source give for `CCC(c1ccccc1)c1noc(CCN(CC)CC)n1` (configuration not stated) here?
Its Potency is “inactive”.

What about the Potency [2] of the same compound?
The Potency was “inactive”.

Which Potency [1] does the source give for `CC(CN1c2ccccc2Sc2ccc(S(=O)(=O)N(C)C)cc21)N(C)C` (configuration not stated) here?
Its Potency is “inactive”.

With `CCN(CC)CCOC(=O)c1ccc(N)cc1Cl` as the compound, how does the Potency [1] read?
Its Potency is “inactive”.

And the Potency [2]?
Its Potency is “inactive”.

For `NC(=O)c1cnc(N[C@@H]2CCCC[C@@H]2N)nc1Nc1cccc(-n2nccn2)c1`, which Potency [1] is on record?
The Potency was “inactive”.

What about the Potency [2] of the same compound?
Its Potency is “inactive”.

What does the source list for `C=C1[C@H]2CC[C@H](C(=O)O)[C@@]23CC[C@H](C3)C1(C)C`?
outcome [8]: inactive; outcome [3]: inactive; outcome [4]: inactive; Potency [1]: inactive; Potency [2]: inactive; Potency [5]: inactive; Potency [9]: inactive; Potency [6]: inactive; Potency [10]: inactive
